The sample as a whole holds a higher share of hits than the screen did.
Lassa entry inh: Lassa virus entry inhibition; Lassa virus pseudotype entry inhibition, cell reporter; Potency, µM (titrated, usually from 37.9 µM), for inactives: top-dose activity change, negative = inhibition, hits mostly inhibitors; 300,000 tested, 1.2% active; AID 540256; calls by dose curve; tested in HEK293 cells; further: potency means the concentration at half of the fitted maximal effect; on the % scale 0 is the no-effect control and ±100 the full control effect; nearly all actives have a fitted effect of over 50% in size
Vaccinia Venus: vaccinia inhibition (Venus reporter); Vaccinia virus Venus reporter expression, fluorescence; Potency, µM (top dose mostly 36.5 µM), inactives show at the top dose activity change, negative = inhibition, hits mostly inhibitors; 330,000 tested, 0.46% active; calls by dose curve; tested in A549 cells; further: potency means the concentration at half of the fitted maximal effect; on the % scale 0 is the no-effect control and ±100 the full control effect; nearly all actives have a fitted effect of over 30% in size
Vaccinia mCherry: inhibitors of vaccinia virus infection (mCherry reporter signal). Vaccinia virus mCherry reporter infection, fluorescence. Potency, µM (highest dose often 36.5 µM), without a hit: top-dose activity change, negative = inhibition, most hits filed as inhibitors. 310,000 tested, 0.63% active. AID 720579; calls by dose curve; tested in A549 cells; further: potency means the concentration at half of the fitted maximal effect; on the % scale 0 is the no-effect control and ±100 the full control effect; nearly all actives have a fitted effect of over 35% in size
Shiga toxin inh: inhibitors of Shiga toxin in Vero cells. Vero cells, Shiga toxin protein synthesis inhibition reporter. inhibition, % at 38.7 µM. 290,000 tested, 9.2% active; in the data active means inhibition mostly above about 28%, no sharp cut-off; inactive means mostly below about 43%; further: 0% is about no effect
Marburg entry inh: blocks Marburg virus binding to or entry into cells | Marburg virus pseudotyped entry inhibition, cell reporter | Potency, µM (series often up to 37.8 µM), for inactives: at the top dose activity change, negative = inhibition, usual class: inhibitors | 300,000 tested, 1.8% active; calls by dose curve; tested in HEK293 cells; further: potency means the concentration at half of the fitted maximal effect; on the % scale 0 is the no-effect control and ±100 the full control effect
CHX counter: affects cycloheximide protein synthesis inhibition readout, counter-screen; cell reporter, cycloheximide protein synthesis inhibition counterscreen; max response, %; 300,000 tested, 12% active; in the data active means max response mostly above about 13%, no sharp cut-off; inactive means mostly below about 14%; further: read at 38.3 µM for the half of the compounds with a filed dose; 0% is about no effect
* = called active by the depositor; i = inactive; ? = inconclusive; . = no result given; + = active, no number; [ ] = another dose, or the depositor's remark.

SMILES	Lassa entry inh	Vaccinia Venus	Vaccinia mCherry	Shiga toxin inh	Marburg entry inh	CHX counter
O=C(Nc1ccccc1Cl)c1cccc(NC(=O)C2CCCC2)c1	.	.	.	2	.	12*
CN=c1scc(C)n1/N=C/c1cc(Br)c(O)c(OC)c1	?	-13%	i	56*	?	21*
COc1ccc(-c2ccc(-c3nnn(CC(=O)N4CCOCC4)n3)cc2)cc1	?	.	.	28	22%	23*
Cc1cc(NC(=O)c2cc(-c3cccc(Cl)c3)on2)n(-c2ccccc2)n1	1%[46.1 µM]	?	?	.	-11%[46.1 µM]	.
O=S(=O)(c1ccccc1)N1CCC(O)(CN2CCN(c3ccccc3)CC2)CC1	0%[46.1 µM]	-9%	-10%	-8	?	-4
Cc1ncc2c(c1CNC(=O)c1ccc3c(c1)OCO3)CCN(C(=O)C1Cc3ccccc3O1)C2 (stereo not given)	.	13%	-2%	.	.	.
O=C(COC(=O)c1cnccn1)NCCc1ccccc1	-10%	.	.	-9	8%	-3
CCN1C(=O)c2ccc(C(=O)Nc3ncc(C)s3)cc2C1=O	-14%	-1%	-6%	56*	0%[46.1 µM]	51*
COC(=O)c1c(NC(=O)Nc2ccc(Cl)cc2)sc(C)c1C	?	-23%	-13%	-9	2%[46.1 µM]	10
CCN(CC(=O)NCc1ccc(Cl)cc1)C(=O)CCc1ccccc1O	?	-20%	-4%	-5	-4%[46.1 µM]	-2
COc1ccc(S(=O)(=O)CC(=O)c2cc(C)c(O)c(C)c2)cc1	.	-9%	-27%	7	.	1
CC(C)(C)CC(C)(C)N=C1Nc2ccc(Cl)cc2N[C@]12C[C@H]1CCCC(=O)N3CC[C@@H](C2)[C@@H]13	.	?	-16%	.	.	.
CCOC(=O)C1=C(C)NC(SCC(=O)Nc2nc(C)cs2)=C(C#N)C1c1cccs1 (stereo not given)	.	.	.	24	0%	12
C1=NCCc2c1[nH]c1ccccc21	5µM*	-17%[7.34 µM]	i[7.34 µM]	.	?	.
COc1cc(OC)cc(N(C(=O)CNC(=O)c2ccco2)C(C(=O)NCC2CCCO2)c2ccccc2)c1 (stereo not given)	-23%[46.1 µM]	4%	4%	-4	?	1
c1ccc(-c2ccc(-n3ccnc3)cc2)cc1	1%	1%	-4%	36	3%	8.0*
COC(=O)[C@H](C)Sc1nc2c(c(=O)n(C)c(=O)n2C)n1CCC(C)C	.	.	.	.	-14%	.
O=C(CNc1ccccc1F)Nc1cccc(S(=O)(=O)N2CCCCC2)c1	-28%	-13%	-18%	.	-28%[46.1 µM]	.
CC1CN=C(N(C(=O)Nc2ccccc2)c2ccc(S(=O)(=O)N3CCOCC3)cc2)S1 (stereo not given)	4%	-10%	.	21	-18%	18*
CCOc1cc(CNc2ccc(N3CCCCC3)cc2)cc(Br)c1OCC(=O)NC(C)(C)C	-13%	5%	-8%	22	-30%	14*
Cc1[nH]nc(SCC(=O)N2CCC(C)CC2)c1[N+](=O)[O-]	12%	-3%	-11%	18	-2%[46.1 µM]	17*
Cc1ccc(NC(=O)c2ccc(F)cc2F)cc1NS(C)(=O)=O	.	.	.	61*	.	8
C/C(=N\Nc1ccc(C(=O)O)cc1)c1nc2ccccc2n1C	.	.	.	-1	.	6
CC(C)c1ccc(/C=C/C(=O)NCCC2=CCCCC2)cc1	-27%	-14%	-15%	17	11%	17*
CCCNS(=O)(=O)c1cccc(C(=O)OCc2cc(=O)oc3cc(OC)ccc23)c1	?	-28%	?	61	?	19*
SMILES	Lassa entry inh	Vaccinia Venus	Vaccinia mCherry	Shiga toxin inh	Marburg entry inh	CHX counter
c1ccc(Nc2ccccc2Nc2ccccn2)nc1	29%	.	.	6	?	0
O=C(CSc1ncccc1C(=O)O)Nc1ccc2c(c1)OCCO2	16%[46.1 µM]	-5%	-2%	82*	2%[46.1 µM]	100*
COc1ccc(-c2cc(C(=O)Nc3ccc(C(N)=O)cc3)c3ccccc3n2)cc1	.	-11%	0%	65*	?	16*
CC(C)[C@H](NC(=O)c1cccc(S(=O)(=O)N2CCOCC2)c1)C(=O)Nc1nc2ccccc2s1	?	-27%	-2%	+	?	26*
CC1Cc2ccccc2N1C(=O)CSc1nc2ccccc2s1 (stereo not given)	1%	.	.	41*	1%	24*
O=C(COc1ccccc1)Nc1cccc(-c2nc3ccccc3[nH]2)c1	?	?	4%	39	?	22*
O=C(O)COc1ccc(/C=C/c2ccc3cccc([N+](=O)[O-])c3n2)cc1	-6%	-4%	-15%	13	-9%	-2
COc1ccc(CCNC(=O)COc2ccc3c(C)cc(=O)oc3c2)cc1OC	-26%	-13%	-14%	-3	?	-4
CCN1C(=O)[C@H]2[C@H]3CN=C(SCC(=O)c4ccccc4)N3[C@@](CC)(C(=O)OC)[C@H]2C1=O	.	-10%	i	.	.	.
Cc1ccc(C)c(NS(=O)(=O)c2cc(C(=O)NCc3ccco3)ccc2C)c1	?	-22%	-3%	-6	-18%	-3
CN(C)CCCN(C(=O)c1ccc2c(c1)OCCO2)c1nc2ccccc2s1	?	-9%[7.34 µM]	-12%[7.34 µM]	.	.	.
CCc1ccc2[nH]c(=O)c(CN(Cc3ccc(OC)cc3)Cc3nnnn3CCOC)cc2c1	?	-5%	.	-16	14µM*	3
O=C(CSc1ccc(-c2ccc(F)cc2)nn1)N1CCOCC1	19%[46.1 µM]	-3%	i	100	?	20*
COc1ccc(NC(=O)CSc2nccn2C)c([N+](=O)[O-])c1	0%	-10%	-9%	60*	24%[46.1 µM]	23*
Cc1cccc(NC(=O)CCc2c(C)nn(-c3ccc(N4CCOCC4)nn3)c2C)c1	?	-12%	-11%	40*	20%[46.1 µM]	23*
CN(CC(=O)NCc1ccc2c(c1)OCO2)S(=O)(=O)c1ccc(Br)s1	0%	-13%	.	27	22%	5
COC(=O)Nc1nnc(-c2ccccc2Cl)s1	?	0%	.	65*	15%	26*
COc1ccc(NC(=O)Cn2ccn(-c3ccc(C)c(C)c3)c(=O)c2=O)cc1Cl	-4%[46.1 µM]	-11%	-6%	.	.	.
Cc1cccc(C(=O)NC(=S)Nc2ccc(Cc3ccncc3)cc2)c1	-13%	?	-17%	38	-14%	15
CCCn1c(/C=C/c2ccco2)nc2ccccc21	-1%	6%	-9%	7	-1%	12
Cc1cc(C(=O)NCC2CCC3(CCN(Cc4ccc5ccccc5c4)CC3)O2)n(C)n1 (stereo not given)	.	-29%	-8%	.	.	.
COc1ccc(NC(=O)c2cccc3ccccc23)cc1	10%[46.1 µM]	-19%	i	21	?	20*
CCCn1c(CCC(=O)Nc2ccccc2Cc2ccccc2)nc2cc(S(=O)(=O)N3CCOCC3)ccc21	?	-15%	.	-13	13µM*	-2
CCSc1nnc(NC(=O)NC(CC)(C(F)(F)F)C(F)(F)F)s1	?	28µM*	.	18	?	-4
CCOC(=O)CNC(=O)CSc1nc(-c2ccccc2)ns1	-9%	-1%	i	6	2%[46.1 µM]	9
O=S(=O)(CCSc1ccccn1)c1nc2ccccc2s1	-26%	-5%	-5%	-2	?	20*
O=C(Nc1nnc(SCc2cccc(F)c2)s1)c1ccco1	.	.	.	20	.	3
COc1ccccc1C(=O)NCC(=O)NNC(=O)C1COc2ccccc2O1 (stereo not given)	?	-11%	-16%	.	-9%	.

From PubChem BioAssay
